Laboratory results as given in PubChem BioAssay AID746 (The Scripps Research Institute Molecular Screening Center, 2007).
Among all 60,000 compounds or so, about 370 (0.62%) were called active. No stated cut-off is given here; in the data, active means inhibition above about 17%; inactive means the rest. What follows is part of a selection rich in actives, with near analogues and random picks from the rest.

The compounds below were run against Mitogen-activated protein kinase 10 (Homo sapiens) (UniProt P53779) (assay: JNK3 kinase activity inhibitors, primary screen, biochemical, human, purified enzyme (AID 746;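 further: 0% = DMSO and 100% = reference inhibitor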)). Conditions: HTS, at 8 µM, stronger effect = higher value.
Mitogen-activated protein kinase 10 (Homo sapiens), sequence (P53779 whole entry, looked up): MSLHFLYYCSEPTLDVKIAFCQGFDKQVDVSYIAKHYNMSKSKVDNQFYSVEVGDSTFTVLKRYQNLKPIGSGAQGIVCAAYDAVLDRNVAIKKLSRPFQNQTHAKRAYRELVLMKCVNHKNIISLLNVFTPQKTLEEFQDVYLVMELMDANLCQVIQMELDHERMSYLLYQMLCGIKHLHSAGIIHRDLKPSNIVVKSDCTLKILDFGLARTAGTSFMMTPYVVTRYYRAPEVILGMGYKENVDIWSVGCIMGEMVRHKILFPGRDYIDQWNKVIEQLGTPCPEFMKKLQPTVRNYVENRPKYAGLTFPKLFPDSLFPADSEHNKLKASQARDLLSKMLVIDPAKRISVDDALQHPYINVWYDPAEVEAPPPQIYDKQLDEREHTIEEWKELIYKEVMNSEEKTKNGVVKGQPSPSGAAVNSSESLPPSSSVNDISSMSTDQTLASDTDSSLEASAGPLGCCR
`O=C(O)Cc1ccc(NC(=O)C2CCCCC2C(=O)O)cc1` (stereo unspecified) was tested, and the inhibition was 3.04% (inactive). In the case of `NC(=O)CCCC1=NS(=O)(=O)c2ccccc2N1`, the inhibition is reported as 11.7% (inactive). `Cc1ccn2cc(-c3nonc3C)cc2c1` was tested, and the inhibition was 2.16% (inactive). `CCOC(=O)c1ccccc1NC(=O)CC1Nc2ccccc2NC1=O` (stereo unspecified) was tested, and the inhibition was -0.55% (inactive). With `Nc1nonc1C(=O)NCCc1ccccc1` the inhibition was 2.83% (inactive). With `Cc1nc2c(-c3ccc(F)cc3)c(C)nn2c(C)c1CCC(=O)N1CCN(c2ccccn2)CC1` the inhibition was 1.08% (inactive). `O=C(NCc1ccco1)c1ccc(CS(=O)(=O)Cc2ccc(F)cc2)o1` was tested, and the inhibition was 2.1% (inactive). `O=C(NCCN1CCOCC1)c1c(F)c(F)c(F)c(F)c1F` was tested, and the inhibition was 7.3% (inactive). With `Cc1ccsc1C(=O)OCC(=O)c1cc(C)n(CC2CCCO2)c1C` (stereo unspecified) the inhibition was 1.34% (inactive). With `CCOC(=O)c1sc(N(Cc2ccccc2)C(=O)CN2C(=O)CN(C)C2=O)nc1C` the inhibition was 0.36% (inactive). `FC(F)(F)c1cc(-c2ccco2)nc(N2CCOCC2)n1` was tested, and the inhibition was 2.31% (inactive). For `CCOC(=O)C1CCN(C(=O)Nc2ccc(Cl)cc2)CC1`, the inhibition was 3.13% (inactive). `OCCCN1c2ccccc2Nc2nnc(-c3ccccc3)cc21` was tested, and the inhibition was 31.6% (active). `COc1ccc2c(c1)C=CC1(O2)N(CCO)c2ccccc2C1(C)C` (stereo unspecified) was tested, and the inhibition was -1.22% (inactive). In the case of `Cc1ccc(Oc2ccc(N)cc2)cc1`, the inhibition is reported as 6.53% (inactive). With `COc1cccc2c(=O)n(CC(=O)N3CCCCCC3)ccc12` the inhibition was 1.14% (inactive). With `COC(=O)c1c(NC(=O)CCN2CCOCC2)sc2c1CCCC2` the inhibition was -3.4% (inactive). With `CCOCCCNS(=O)(=O)Cc1ccccc1` the inhibition was 1.76% (inactive). For `Cc1c(C(=O)NCC2CCCO2)sc2nc(-c3ccccc3)cn12` (stereo unspecified), the inhibition was -3.26% (inactive). `O=C(COc1ccccc1)NCCc1nc2ccccc2[nH]1` was tested, and the inhibition was 5.21% (inactive). With `COc1ccc(N2CCN(Cc3cc(=O)oc4ccc5ccccc5c34)CC2)cc1` the inhibition was 11.2% (inactive). `CC(C)Cc1cc(C(=O)Nc2cc(Br)ccc2O)no1` was tested, and the inhibition was -4.9% (inactive). For `O=C(CSC1=NCCS1)Nc1nc(-c2ccccc2)cs1`, the inhibition was 0.48% (inactive). `Cc1cc(O)ccc1-c1cnc2ccccc2n1` was tested, and the inhibition was 25.6% (active). With `O=C(CCN1C(=O)c2ccccc2C1=O)Nc1ccncc1` the inhibition was 0.63% (inactive). In the case of `CC(=O)N1CCN(c2ccc(NCc3ccc(C(C)C)cc3)cc2)CC1`, the inhibition is reported as -4.46% (inactive).
